Screening data deposited in PubChem by National Center for Advancing Translational Sciences (NCATS).
Rows were chosen to be rich in hits. Some 6% of all compounds tested hit in one or more screens of this group.
D1 agonist – human D1 receptor agonism; actives 1% (n = 360,000); HEK293 T-REx D1 cells, calcium flux, agonist mode; P21728; activation, % at 2 µM; in the data active = activation above about 30%
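Agonism was scored from calcium flux recorded over 180 s (1 read/s) after pintool compound addition, following a 10-cycle baseline. Cells were inducible force-coupled HEK293 TREx D1, plated overnight at 30 C and loaded with no-wash calcium dye.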
D1 potentiator – human D1 dopamine receptor positive modulation; P21728; HEK293 TREx D1 cells, calcium flux, dopamine EC20 potentiation; potentiation, % at 10 µM; actives 0.036% (n = 360,000); in the data active = potentiation above about 30%
DRD3 antagonist – antagonists of human D3 dopamine receptor | P35462 | D3R cells, DiscoveRx beta-arrestin luminescence, antagonist mode; stronger effect = lower value | actives 2.5% (n = 360,000) | max response, negative = inhibition, %; in the data active = max response below about -50%; inconclusive = no clear call, values can overlap the other calls
Target sequence (P35462 whole entry, looked up): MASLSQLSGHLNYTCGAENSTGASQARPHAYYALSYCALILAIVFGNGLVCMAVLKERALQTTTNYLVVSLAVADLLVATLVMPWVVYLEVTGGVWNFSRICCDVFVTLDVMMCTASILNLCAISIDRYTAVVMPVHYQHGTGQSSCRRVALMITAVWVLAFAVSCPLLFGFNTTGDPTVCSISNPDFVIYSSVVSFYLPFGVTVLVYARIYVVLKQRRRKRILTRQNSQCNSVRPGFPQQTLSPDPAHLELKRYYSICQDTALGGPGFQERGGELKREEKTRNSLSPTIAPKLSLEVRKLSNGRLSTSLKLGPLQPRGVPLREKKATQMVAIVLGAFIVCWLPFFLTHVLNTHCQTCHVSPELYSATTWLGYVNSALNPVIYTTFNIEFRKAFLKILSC
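Cells plated overnight at 1500 cells/well, then exposed to library compounds with dopamine controls for 90 minutes at 37 degrees C. DiscoveRx reagent added for 30–60 minutes at room temperature; luminescence read, quantitative HTS format.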
DRD3 agonist – agonists of human D3 dopamine receptor | P35462 | D3R DiscoveRx beta-arrestin cells, luminescence, 90 min | max activation, % | actives 0.58% (n = 410,000); in the data active = max activation above about 30%
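Agonist-mode cell screen: cells plated at 1500/well and incubated overnight at 37 °C, then exposed to library compounds for 90 min at 37 °C. Detection reagent was added for 30–60 min at room temperature, and luminescence was read.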
D1 antagonist – human D1 dopamine receptor antagonism. AID 504652. HEK293 TREx D1 cells, calcium flux, dopamine EC80; stronger effect = lower value. actives 3.2% (n = 360,000). activity change, negative = inhibition, % at 10 µM. P21728; in the data active = activity change below about -30%
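Kinetic fluorescence of a calcium dye serves as the read-out. D1-expressing Hek293 Trex cells, induced overnight at 30 C, are exposed to compound for 180 s before an EC80 dopamine addition, then read 180 s further.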
A number is an active result; - = inactive; ? = inconclusive; . = no result shown.

SMILES	D1 agonist	D1 potentiator	DRD3 antagonist	DRD3 agonist	D1 antagonist
COc1ccc(/C=C/C(=O)NCc2cccnc2)cc1	-	-	-	-	-40
COC(=O)COc1ccc(S(=O)(=O)Nc2ccc3c(c2)OCO3)cc1	-	-	-	-	-
Cc1cccc(Nc2cc(C)nc3ccccc23)c1	-	-	-	-	-
COc1ccc(NC2=Nc3ccccc3N[C@@]23C[C@H]2CCCC(=O)N4CC[C@@H](C3)[C@@H]24)cc1	.	.	-68.1	-	.
Cc1ccccc1NC(=O)c1cccc(N2C(=O)C3C4CCC(C4)C3C2=O)c1 (stereo not drawn)	-	-	-	-	-
CC1C(=O)N2CCCc3cc(NC(=O)C(=O)NCCc4c[nH]c5ccccc45)cc1c32 (stereo not drawn)	-	-	-	-	-
O=C(CCN1CCN(c2ccccc2F)CC1)Nc1ccc(F)cc1	-	-	-73	-	-
Oc1cccc2ccc(/C=C/c3ccccc3Cl)nc12	-	-	-176	-	-
CC(NC(=O)CCNC(=O)c1ccco1)c1ccccc1 (stereo not drawn)	-	-	-	-	-42.3
CN1/C(=C/C=C/c2n(C)c3cc([N+](=O)[O-])c([N+](=O)[O-])cc3[n+]2C)C(C)(C)c2ccccc21	.	.	-57	-	.
CCN(CC)C(=O)c1c(-c2ccccc2)c(-c2ccccc2)nn(CC)c1=O	-	-	.	-	-
CCc1ccccc1NS(=O)(=O)c1ccc2c(c1)CCN2C(=O)C1CC1	-	-	.	-	-
COc1ccc(F)cc1C(=O)C1CCCN(Cc2cn(C)c3ccccc23)C1 (stereo not drawn)	-	-	-91.7	-	-
CCCCC(=O)Nc1c(C(=O)N2CCN(c3ccccc3)CC2)oc2ccccc12	-	-	.	-	-48
Nc1ccc(N)c([N+](=O)[O-])c1	.	.	.	-	.
O=C(Nc1cc(Cl)cc(Cl)c1)N1CCCN(Cc2ccccc2)CC1	-	-	-80	-	-
Cc1cn([C@@H](CCCCNC(=O)OC(C)(C)C)C(=O)NCCCCCCCCCCC(=O)N2CCN(C(=O)OC(C)(C)C)CC2)nn1	-	-	-	66	-
O=C(c1ccccc1[N+](=O)[O-])N1CCN(c2ccc(N3CCOCC3)nn2)CC1	-	-	-	-	-
COCCNC(=S)N(CCc1c(C)[nH]c2ccc(Cl)cc12)Cc1cccnc1	-	-	-	-	-
CCOc1ccccc1CN1CCN(Cc2c[nH]c3ccccc23)CC1CCO (stereo not drawn)	-	-	-	-	-
CCOc1ccc(C(=O)NCC2CCCO2)cc1OCC (stereo not drawn)	-	-	-	-	-
CCCCNC(=S)N1CCN(C(c2ccccc2)c2ccccc2)CC1	-	-	-	-	-
COc1ccccc1NC(=S)NC(=O)c1c(-c2ccccc2Cl)noc1C	-	-	-	-	-
COc1ccc(CN2C(=O)c3cccc4cccc(c34)C2c2nc3ccccc3[nH]2)cc1 (stereo not drawn)	.	.	-	-	.
O=C(CN(c1ccc(Cl)c(C(F)(F)F)c1)S(=O)(=O)c1ccccc1)N/N=C/c1cccc2c1OCCO2	-	-	-62.9	-	-
SMILES	D1 agonist	D1 potentiator	DRD3 antagonist	DRD3 agonist	D1 antagonist
Cc1ccc(-c2cccc(C3CC=CC4C3C(=O)N(Cc3ccccc3)C4c3cc(C)ccc3F)c2)cc1 (stereo not drawn)	-	-	-	-	-66
CCc1nnc(NS(=O)(=O)c2ccc(Nc3ccc([N+](=O)[O-])c4nonc34)cc2)s1	-	-	-63	-	-
COC(=O)c1ccc(C2c3c(oc4cc(C)c(C)cc4c3=O)C(=O)N2c2ccccn2)cc1 (stereo not drawn)	-	-	.	-	-
CCOC(=O)COc1ccc(CC)cc1C(=O)c1ccn2nc(-c3ccccc3)cc2n1	-	-	.	-	-
Cc1c(NC(=O)c2ccc([N+](=O)[O-])o2)cccc1-c1nc2ncccc2o1	-	-	-	-	-
O=C(CN1CCN(S(=O)(=O)N2CCCCC2)CC1)Nc1cc(Cl)cc(Cl)c1	-	-	-	-	-
CN(C)S(=O)(=O)c1cccc(NC(=O)CSc2nncn2C)c1	-	-	-	-	-
Cc1cc(C)n(Cc2ccc(C(=O)Nc3cccc(Br)c3)o2)n1	38.1	-	-	-	-
Cc1ccc(Sc2nnc(Cc3ccccc3)c3ccccc23)cc1	-	-	-50.6	-	-
CCCC(=O)Oc1ccc2c(C)cc(=O)oc2c1	-	-	-	-	-
COc1cn(CC(=O)Nc2ccc(C)cc2)c(CN2CCCCC2)cc1=O	-	-	.	-	-45.8
Cc1ccc(C(=O)N2CCN(c3ccc(NC(=O)c4cccnc4)cc3)CC2)cc1	-	-	-	-	-31
O=C1OC(CCl)CN1Cc1c(Cl)cccc1Cl (stereo not drawn)	.	.	-	-	.
O=C(Nc1cccc(F)c1)C1CCN(c2nnnn2-c2ccccc2)CC1	-	-	-	-	-30
CCN(c1ccccc1)S(=O)(=O)c1ccc(C(=O)NC2CCN(Cc3ccccc3)CC2)cc1	.	.	?	-	.
Cc1ccc(-n2ncc3c(NCCc4ccccc4)ncnc32)cc1	-	-	.	-	-49.9
Clc1cccc(NCc2nnc(SCc3ccc(Cl)cc3Cl)o2)c1	-	-	-63.4	-	-
O=C(Cc1ccccc1)Nc1c(C(=O)N2CCN(c3ccc(F)cc3)CC2)oc2ccccc12	-	-	.	-	-43
CCOC(=O)c1c(NC(=O)C2CCCCC2)sc2c1CCN(C(C)C)C2	-	-	-60	-	-
O=C(O)c1c[nH]c2nccnc12	.	.	-	-	.
CCOc1ccccc1CNS(=O)(=O)c1ccc2c(c1)CCCN2C(C)=O	-	-	.	-	-50.2
CCOc1ccc(-c2nn(-c3ccccc3)cc2C2NC(=O)NC(C)=C2C(=O)OC(C)C)cc1C (stereo not drawn)	-	-	.	-	-36
CC(C)[C@H]1CN=C2N(C[C@H](C)NC(=O)CCC3CCCCC3)[C@H](Cc3ccc(O)cc3)CN21	-	-	-94.0	-	-
CC(C(=O)OCC(=O)Nc1ccc2c(c1)OCO2)N1C(=O)c2ccccc2C1=O (stereo not drawn)	-	-	-	-	-
CCC(C)(C)C1CCc2[nH]nc(C(=O)NC3CCCCC3)c2C1 (stereo not drawn)	-	-	-62.2	-	-
COc1ccccc1NC(=O)CC(c1ccc(OC(C)C)cc1)c1ccccc1OC (stereo not drawn)	-	-	-	47	-
CSc1ccccc1NC(=O)Cn1c([N+](=O)[O-])cnc1C	-	-	-	-	-
Cn1c(=O)c(=O)n(C)c2cc(S(=O)(=O)N3CCN(c4ccccc4)CC3)ccc21	-	-	.	-	-
C#CCNC(=O)C1=C[C@@H](c2ccc(C(F)(F)F)cc2)C[C@@H](OCCCCO)O1	-	-	-52	-	-
Cc1cccc(Oc2ccc3c(c2)Oc2ccccc2NC3=O)c1	-	-	.	-	-
